{"source": "the supplement of paper PMC6555819", "data": [{"tested_on": "VDR:RXRa (NR concentration 270 nM, RXRa partner concentration 90 nM)", "test": "PBM binding z-score (relative to random genomic background probes); higher = stronger binding; sequences stand for … in GC…GCGATTGACAGCGTAGAATGAAGG", "method": "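Protein-binding microarray (Agilent 4x180K custom design, double-stranded 60-nt probes: 5' GC cap, 34-nt variable region, 24-nt constant primer region; full probe sequence given). Purified or IVT nuclear receptor:RXRα heterodimers (3:1 NR:RXRα, mostly 270:90 nM) or homodimers were incubated for 1 h in PBS with 2% milk and no ligand, then detected with Alexa488 antibodies. Fluorescence from o1-orientation probes (~5 replicates averaged) was converted to z-scores against 500 random hg19 background probes. Variable regions are seed direct-repeat (DR0–DR5) sites, all their single-nucleotide variants and half-site ablations.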", "values": [{"sequence": "GCTTATGGGTCAAAGGTTATAGCATGAATAGAAT", "PBM binding z-score": 4.82}, {"sequence": "ACTAGCAGGCCAAGGGTCACTAAAGATTAGTCCG", "PBM binding z-score": 2.62}, {"sequence": "CCTCGGAGGACAACAGGAGGTCAGAGCAGCCAGA", "PBM binding z-score": 1.94}, {"sequence": "GCTGTTAGTTGAAAGGGCAACCGAATGATTCTCG", "PBM binding z-score": 0.572}, {"sequence": "CCTAGCAGGCCAATCTGTGTCACTCAAGGCTTGA", "PBM binding z-score": -0.331}, {"sequence": "CCGACTGGGGCATGAGGTTACCATAAGCCAGCCC", "PBM binding z-score": -0.146}, {"sequence": "AATAGTTGGTCAGCTGAGGTCACACACAATTCGG", "PBM binding z-score": 4.69}, {"sequence": "TCAAACAGGTGAAGGTAACTCAGGTACGCAGTCG", "PBM binding z-score": 1.13}, {"sequence": "GCGACTGGGGCAAAGCAGGTAACCATAAGGTTGG", "PBM binding z-score": -0.313}, {"sequence": "CGAACTAGGTCATTGACAGGACACTGAATAGTAA", "PBM binding z-score": 2.52}, {"sequence": "ACTAGCAGGCCAAGTTTGGGTCACTGAAACAAAG", "PBM binding z-score": 0.731}, {"sequence": "GGAACGAGGGCATTCGAGTTGACAGCATGGCGAT", "PBM binding z-score": 3.41}, {"sequence": "GCTGCTAGGTCAACTGATGTTCAGCTAAAGCTCG", "PBM binding z-score": 1.61}, {"sequence": "CCGAGTAGGTTATGGGGCGTTCAGGCAACGGTGA", "PBM binding z-score": 0.0035}, {"sequence": "CCGACTGGGGCAGAAAGGTTACCATACCATCCGG", "PBM binding z-score": 0.836}, {"sequence": "CCGAGAAGGTTATGGGGCATTCAGGCAACGGTGA", "PBM binding z-score": 0.66}, {"sequence": "GATACAGGGTCATGGCCAGAGTACGCGTATTGAT", "PBM binding z-score": 4.83}, {"sequence": "CCTAGCAGGCCAGTGTCACTCAAGCATTTCGCTT", "PBM binding z-score": -0.398}, {"sequence": "GCTAGCAGGCCATTTGAGTCACTCAATGACGGGC", "PBM binding z-score": -0.568}, {"sequence": "CCTCGGAGGACAACAGGAGGCCAGAGCTGCCAGA", "PBM binding z-score": -0.504}, {"sequence": "TGAATGAGGTTCTAAGATCAGGGAACGTTGCAAA", "PBM binding z-score": -0.428}, {"sequence": "CCTAGCAGGCCAATCTGGGTCACTCTAGGCTTGA", "PBM binding z-score": 0.251}, {"sequence": "TCTTGTAGATAAATAGAGGTTAAGAAAGTGCGCT", "PBM binding z-score": 1.87}, {"sequence": "ATACCAAGGTGAACGTGAGGTCGTTGATACTAAC", "PBM binding z-score": 4.41}, {"sequence": "GCGACTGGGGCAAAGCAGGTTACGATAAGGTTGG", "PBM binding z-score": 0.0646}, {"sequence": "CAAACTAGGTCAGCGGAAGGTCAAAGTCCGCATG", "PBM binding z-score": 5.07}, {"sequence": "CCTAGCAGGCCAATCAGGGTCACTCAAGGCTTGA", "PBM binding z-score": 3.66}, {"sequence": "TCTATTAGTTGATTAGGGCAAACGAAACAGCGGA", "PBM binding z-score": 0.637}, {"sequence": "CCAGACAGGTGAAAGGTAACGCAGTCTGGTACGC", "PBM binding z-score": 0.77}, {"sequence": "GCAGACAGGTGAAACGCAGGTGACTCAGGGTGGC", "PBM binding z-score": -0.335}, {"sequence": "ATCTCTAGTTAAAGTTCAGTGAAAGATCGATAGA", "PBM binding z-score": 1.64}, {"sequence": "TGAATGAGGTTATAAGATCACGGAACGTTGCAAA", "PBM binding z-score": 1.53}, {"sequence": "ATCTCTAGGTAACCAAGTTCAGTGAATGCCGAAC", "PBM binding z-score": 4.23}, {"sequence": "ATACCAAGGTGATCGTGTGGTCGTTGATACTAAC", "PBM binding z-score": 0.0148}, {"sequence": "TCTGCTAGGTCAGTTGGTCAGCTACCGAGCTGCC", "PBM binding z-score": 0.106}, {"sequence": "CTCGAAAGGTTGGTTGAGGTGAGTATACGGATAA", "PBM binding z-score": 0.828}, {"sequence": "ATCTCTAGGTAACCAAGTTCAGAGAATGCCGAAC", "PBM binding z-score": 4.26}, {"sequence": "CCGACTGGGGCAACGTTACCATAACGCACAGCCA", "PBM binding z-score": -0.557}, {"sequence": "ATCTTTAGGTAACAAGTTCAGTGAAAGAGAGGAC", "PBM binding z-score": 1.81}, {"sequence": "GGTTACGGGTCAAAGGTTATAGCATGAATAGAAT", "PBM binding z-score": 5.46}]}]}
